From PubChem BioAssay (Tox21) come the findings set out here.

Values joined by “and” are separate entries in the source; they are usually repeats but may differ in a detail not shown here. Equal values may be shown once. Records with an inconclusive call do not appear. Where a call stands in place of a potency, no number is given. Unmarked numbers belong to inactive results. Active and inactive are the calls of the source. The call rests on the fitted dose curve; in most records, active means well fitted inhibition curve with a large enough effect in the signal ratio in the repeat runs (not every such curve was filed as active); inconclusive means weak or mixed curves, or effect the other way; inactive means no such curve, though single readings can be large or run the other way; the % refers to the signal ratio.
Potency means the concentration at half of the fitted maximal effect.

Sequence of Glucocorticoid receptor (Homo sapiens) (P04150 whole entry, looked up): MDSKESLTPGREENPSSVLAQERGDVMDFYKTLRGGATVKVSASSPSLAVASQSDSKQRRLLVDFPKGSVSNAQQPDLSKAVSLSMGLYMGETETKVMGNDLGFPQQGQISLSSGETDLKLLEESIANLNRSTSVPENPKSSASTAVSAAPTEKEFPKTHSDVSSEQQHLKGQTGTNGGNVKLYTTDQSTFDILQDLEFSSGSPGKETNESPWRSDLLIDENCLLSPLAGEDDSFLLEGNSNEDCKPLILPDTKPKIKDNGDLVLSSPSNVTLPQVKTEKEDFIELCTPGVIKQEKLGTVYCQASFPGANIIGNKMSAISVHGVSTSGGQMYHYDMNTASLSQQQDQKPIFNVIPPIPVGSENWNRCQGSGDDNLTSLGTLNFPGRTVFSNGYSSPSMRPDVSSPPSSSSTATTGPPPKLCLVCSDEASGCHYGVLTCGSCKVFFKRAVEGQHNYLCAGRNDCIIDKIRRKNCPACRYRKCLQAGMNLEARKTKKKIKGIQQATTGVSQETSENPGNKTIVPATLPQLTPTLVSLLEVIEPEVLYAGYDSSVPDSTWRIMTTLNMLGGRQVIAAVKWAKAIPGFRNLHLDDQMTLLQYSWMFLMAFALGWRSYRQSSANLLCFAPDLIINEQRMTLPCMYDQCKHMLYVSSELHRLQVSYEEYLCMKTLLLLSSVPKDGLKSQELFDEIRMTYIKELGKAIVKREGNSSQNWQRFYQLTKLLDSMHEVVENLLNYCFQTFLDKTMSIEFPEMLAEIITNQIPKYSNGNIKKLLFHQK

This assay deals with Glucocorticoid receptor (Homo sapiens) (UniProt P04150). Kind of assay: qHTS assay to identify small molecule antagonists of the glucocorticoid receptor (GR) signaling pathway (AID 720692). As to conditions: GR-bla HeLa, beta-lactamase FRET ratio, dexamethasone-stimulated, 18 h; series mostly up to 58.5 µM; activity change, negative = inhibition: at the top concentration. In short, it runs like this:
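Inhibition of dexamethasone-driven (5 nM final) beta-lactamase expression was measured in GRE-reporter HeLa cells over 18 h at 37C. Fluorescence was read after 2 h with the B/G FRET substrate at room temperature.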
In the case of `CCCCOCCOP(=O)(OCCOCCCC)OCCOCCCC`, the Potency result was “inactive”.
Take `N[C@@H](Cc1ccc(N(CCCl)CCCl)cc1)C(=O)O`: the Potency entry was “inactive”.
In the case of `CCC(=O)O[C@H]1CC[C@H]2[C@@H]3CCC4=CC(=O)CC[C@]4(C)[C@H]3CC[C@]12C`, the Potency is 5.12 µM (active) and 4.9 µM (active).
As to `Nn1cnnc1`, the Potency result was “inactive”.
Consider `c1ccc(N=Nc2ccccc2)cc1`, for which the Potency entry is “inactive”.
On to `OCC(O)CO`, for which the Potency entry is “inactive”.
`COc1ccc(C=O)cc1`: the Potency entry is “inactive”.
For `c1ccc(NNc2ccccc2)cc1`, the Potency result was “inactive”.
As to `C[C@]12CCC(=O)C(O)=C1CC[C@@H]1[C@@H]2CC[C@]2(C)C(=O)CC[C@@H]12`, the Potency entry was “inactive”.
As to `CCCCN(CCCC)N=O`, the Potency entry was “inactive”.
Take `C=CCN(CC=C)C(=O)C(Cl)Cl`: the Potency entry was “inactive”.
On the same count and under the same terms, to `CCOP(=S)(OCC)O/N=C(\C#N)c1ccccc1` belongs “inactive”; to `N#CCCCl`, “inactive”; to `CCN(CC)C(=O)SCc1ccc(Cl)cc1`, “inactive”.
For the compound `COP(=O)(OC)OC`, the Potency result was “inactive”.
Consider `CN(C)C(=O)Nc1ccc(Cl)cc1`, for which the “activity change, negative = inhibition” value is 6.55%.
Take `Nc1ccc(Cl)cc1N`: the “activity change, negative = inhibition” value is 4.03% [at 78.9 µM].
Turning to `COP(=S)(OC)Oc1cc(Cl)c(Cl)cc1Cl`, the “activity change, negative = inhibition” value was 5.8%.
On the same count and under the same terms, for `CC(C)C(=O)OCC(C)(C)C(OC(=O)C(C)C)C(C)C` (stereo not given) the value was -0.528%.
Take `C#C[C@]1(O)CC[C@H]2[C@@H]3CCC4=CC(=O)CC[C@]4(C)[C@H]3CC[C@@]21C`: the Potency was 1.69 µM (active).
In the case of `NNC(N)=S`, the “activity change, negative = inhibition” value was -15% [at 78.9 µM].
Take `CCCCCCOC(=O)c1ccccc1C(=O)OCCCCCC`: the Potency result was “inactive”.
The same measure, in the same setting: for `Cc1cc(Cl)ccc1OCCCC(=O)O` the value was “inactive”; for `CC(C)N(C(=O)SCC(Cl)=C(Cl)Cl)C(C)C`, “inactive”.
For `CCCCC(CC)COC(=O)c1ccc(C(=O)OCC(CC)CCCC)c(C(=O)OCC(CC)CCCC)c1` (stereo not given), the “activity change, negative = inhibition” value was 4.41%.
